Only some compounds are listed: those with a hit (about 2.2% of all), similar ones and a draw of the others.
IL2 activator: IL-2 activation | IL-2 activation reporter assay, cell-based qHTS; stimulated with anti-CD3/CD4/CD28 beads; in transgenic mouse T cells | activation, % (series mostly up to about 46 µM) | 360,000 compounds, 0.065% hits; in the data active = activation above about 50%; inconclusive = mostly about 30% to 49%; note: 0% is about no effect
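Unstimulated transgenic mouse T cells, 750 per well, received compound and, after 60 minutes, anti-CD3/anti-CD4 bead plus anti-CD28 stimulation. EGFP and DsRed were quantified after 18 hours.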
TrxR1 substrate: is turned over as a substrate by rat TrxR1. O89049. purified TrxR1 substrate turnover, NADPH consumption readout. Potency, µM (titrated, usually from 114 µM), without a hit: top-dose activity change, negative = substrate turnover. 390,000 compounds, 0.01% hits; note: potency is the fitted concentration of half-maximal effect; % is set by controls: 0 for no effect and ±100 for the full control effect; nearly all actives have a fitted effect of over 50% in size
Target sequence (O89049 whole entry, looked up): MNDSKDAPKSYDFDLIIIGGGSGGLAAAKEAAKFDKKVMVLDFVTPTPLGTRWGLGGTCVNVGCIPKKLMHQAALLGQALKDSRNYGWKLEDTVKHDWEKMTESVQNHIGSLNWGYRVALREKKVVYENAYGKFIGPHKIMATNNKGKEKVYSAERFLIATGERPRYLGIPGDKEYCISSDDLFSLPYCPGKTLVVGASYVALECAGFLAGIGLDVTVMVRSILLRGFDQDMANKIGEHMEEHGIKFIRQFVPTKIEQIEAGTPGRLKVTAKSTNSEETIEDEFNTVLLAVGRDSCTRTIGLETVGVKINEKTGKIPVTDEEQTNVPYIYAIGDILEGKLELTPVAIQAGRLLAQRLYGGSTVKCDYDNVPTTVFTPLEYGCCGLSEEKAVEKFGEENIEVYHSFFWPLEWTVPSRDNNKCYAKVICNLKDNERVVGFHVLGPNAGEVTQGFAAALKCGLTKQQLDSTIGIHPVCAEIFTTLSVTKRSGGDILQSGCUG
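Rat TrxR1, dispensed at 90 nM, was prereduced with 400 uM NADPH (final) for 5 min at ~22 deg C, then incubated with compound 15 min before 400 uM selenite. A first-read NADPH fluorescence drop versus no-compound background flagged substrates.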
rTrxR1 inhibitor: rat TrxR1 inhibition. recombinant rTrxR1, NADPH fluorescence consumption, selenite substrate. AID 588453. O89049. 390,000 compounds, 1% hits. Potency, µM (titrated, usually from 114 µM), for inactives: at the highest dose activity change, negative = inhibition, hits mostly inhibitors; note: potency is the fitted concentration of half-maximal effect; % is set by controls: 0 for no effect and ±100 for the full control effect; nearly all actives have a fitted effect of over 65% in size
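Rat TrxR1 (90 nM in the dispensed reagent) was pre-reduced with 400 uM NADPH for 5 min at room temperature, then incubated with compound for 15 min. After 400 uM selenite was added, NADPH fluorescence (Ex 340/Em 450 nm) was followed for 8 min.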
mIDH1 inhibitor: inhibitors of human mutant IDH1 R132H | O75874 | IDH1-R132H enzyme, NADPH consumption, diaphorase/resazurin fluorescence | Potency, µM (doses to about 76.6 µM), for inactives: at the top dose activity change, negative = inhibition, actives largely listed as inhibitors | 390,000 compounds, 0.093% hits | AID 602179; note: potency is the fitted concentration of half-maximal effect; % is set by controls: 0 for no effect and ±100 for the full control effect; nearly all actives have a fitted effect of over 65% in size
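IDH1-R132H (0.5 ug/mL) preincubated 30 min with compound, then NADPH (0.016 mM) and alpha-KG (2 mM) added; 80 min at RT, pH 7.5. Remaining NADPH coupled via diaphorase/resazurin to fluorescence (540/590 nm); concentration-response curves normalized to no-enzyme control.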
Giardia kill: kills Giardia lamblia; Giardia lamblia trophozoite viability; activity change, % at 7.66 µM, hits read low; 340,000 compounds, 0.15% hits; in the data active = activity change below about -80%; inconclusive = between about -30% and that limit;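 note: parasites exposed to compound for two days anaerobically before the ATP read; % is set by controls: 0 for no effect and ±100 for the full control effect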
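ATP-content bioluminescence gauges trophozoite survival. Cells (100/well) receive compound and incubate anaerobically for 48 hrs at 37 deg C; detection reagent follows for 15-30 min at room temperature.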
BRCA1 expr up: BRCA1 expression activation | MCF7-BRCA1-FFLuc reporter, luminescence, 48 h; response scale: scaled: vehicle 0%, 10 µM genistein 100% | AID 624202 | Potency, µM (top dose mostly 46.1 µM), inactives show top-dose activation, hits mostly activators | 380,000 compounds, 1.1% hits; note: potency is the fitted concentration of half-maximal effect; nearly all actives have a fitted effect of over 80% in size
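Using MCF7 cells harboring a BRCA1 firefly luciferase reporter, plated 2 h before compound pinning, the screen measured luminescence after 48 h incubation. Responses were normalized to DMSO and 10 microM genistein, then fitted for concentration-effect.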
The depositor's hits bear a star; i = inactive; ? = inconclusive; / = no result shown; [ ] = dose if it differs, or a comment. Unless noted, calls come from the whole dose curve; as a rule, active = well fitted curve in the direction sought with a large enough effect; inconclusive = small, poorly fitted or top-dose-only effect, or another doubt; inactive = no such curve, though single readings can be large; an effect the other way counts as inactive or inconclusive.

SMILES	IL2 activator	TrxR1 substrate	rTrxR1 inhibitor	mIDH1 inhibitor	Giardia kill	BRCA1 expr up
CNc1oc(-c2cccs2)nc1S(=O)(=O)c1ccccc1	0	-5%[57.1 µM]	33%[57.1 µM]	8%	16	-24%
COC(=O)c1ccc([C@H]2Nc3ccc(S(=O)(=O)Nc4ccc(F)cc4)cc3[C@H]3C=CC[C@H]32)cc1	/	-3%	71µM*	-14%	/	/
Cc1nc2oc3ccc(F)cc3c(=O)c2cc1C(=O)O	0	2%	4%	-1%	0	29%
CCCC(=O)OCCNc1cc(SCCC(=O)OC)c2nonc2c1[N+](=O)[O-]	-2	-12%	10µM*	-3%	-8	-46%
Clc1ccccc1OCc1nnc(-c2ccccc2Br)o1	0	-15%	-17%	3%	2	4µM*
O=[N+]([O-])c1cc(-c2ncccn2)c([N+](=O)[O-])s1	-1	-17%	2µM*	27%	9	-102%
CC(=O)N1N=C(c2ccc(C)cc2)OC1c1ccc(C(C)C)cc1 (stereo not given)	3	-2%	10%	4%	-1	7.9µM*
Cc1cc(NC(=O)CSc2nc(Cc3ccc(O)cc3)c(C)[nH]2)no1	-4	6%[57.1 µM]	16µM*	-10%	-23	5%
COc1cccc(-c2nc3c(c(C)nn3-c3ccccc3)c3cc(OC)c(OC)cc23)c1	/	31%	10%	?	/	/
CC(C)CNc1ncnc2c1sc1nc(N3CCOCC3)c3c(c12)CC(C)(C)OC3	0	3%	-10%	0%	-17	-9%
Cc1c(C)c2ccc(O)c(CN3CCCC3)c2oc1=O	-2	i	?	7%	17	2%
CCOc1ccc(CC(=O)NCc2ccc3c(c2)CCN3C(=O)c2ccc(F)cc2)cc1OCC	/	-2%[57.1 µM]	8%[57.1 µM]	-16%	/	/
CC(C)Nc1oc(-c2cccc3ccccc23)nc1C#N	0	410%	265%	6%	-3	14µM*
O=C(Nc1ccc2c(c1)OCO2)c1ccc2sc([C@H]3C[C@H](O)[C@@H](CO)O3)nc2c1	0	/	/	/	/	8.9µM*
COc1ccccc1C(=O)Nc1nc2ccccc2[nH]1	-1	108%	18%	7%	-84*	-45%
COCCN1CCn2c(nc3cc(NC(=O)c4cccs4)ccc32)C1	-3	0%	45µM*	10%	-5	60%
O=C(CCCN1C(=O)/C(=C\c2ccco2)SC1=S)Nc1ccc(O)cc1C(=O)O	-1	-15%	50µM*	1%	7	-1%
Cc1ccnc(SCC(=O)c2ccc(Br)s2)n1	-1	2%[57.1 µM]	3%[57.1 µM]	2%	-15	35%
COc1ccc(C(=O)N2c3ccccc3C(=O)OC2c2ccc3c(c2)OCO3)cc1 (stereo not given)	-2	2%[57.1 µM]	17%[57.1 µM]	14%	?	11µM*
c1ccc(-c2noc(C34CC5CC(CC(C5)C3)C4)n2)cc1	2	7%	14%	8%	11	78%
O=C(COc1ccccc1C(=O)Nc1ccccc1)Nc1ccccc1Cl	/	-5%	2%	/	/	-51%
Cc1ccc(CCNC(=O)c2ccc(CSCc3ccccc3C)o2)cc1	/	0%[57.1 µM]	7%[57.1 µM]	6%	/	/
COc1ccc(-c2csc(NC(=O)c3ccco3)n2)cc1	0	1%	10%	0%	-15	?
Cc1ccccc1C(=O)N1CCN(c2ccc(NC(=O)c3ccc([N+](=O)[O-])o3)cc2)CC1	-1	-3%	-8%	9%	-91*	-89%
CCOc1ccc2c(c1)S/C(=C\c1cccs1)C(=O)N2	60*	1%	15%	0%	28	?
SMILES	IL2 activator	TrxR1 substrate	rTrxR1 inhibitor	mIDH1 inhibitor	Giardia kill	BRCA1 expr up
Cc1n[nH]c(=S)n1/N=C/c1ccc(OCc2ccc(Cl)cc2)cc1	-2	4%	11%	7%	-11	5µM*
CC(=O)N1CCc2cc(S(=O)(=O)NC(C(=O)Nc3ccc(C)cc3C)C(C)C)ccc21 (stereo not given)	/	1%	14%	2%	/	/
COc1ccc(CNc2ccccc2)cc1Br	-2	-6%	13%	-1%	-13	50%
COc1cc(OC)cc(-c2noc(-c3csc([C@@H]4C[C@H](O)[C@@H](CO)O4)n3)n2)c1	0	/	/	/	/	10µM*
O=C(CNC(=O)C1CCCCC1)OCC(=O)c1ccc(C2CCCCC2)cc1	/	-5%	3%	/	-2	0%
COc1ccc(NC(=O)c2c(NCc3sccc3C)sc3c2CCCCC3)c(OC)c1	/	-2%[57.1 µM]	18µM*	-2%	/	/
CC1=CC(C)(C)N2C(=O)C3(C(C#N)=C(N)OC4=C3C(=O)CCC4)c3c(C)c(C)cc1c32 (stereo not given)	3	-2%	22%[57.1 µM]	-3%	-6	-45%
O=c1[nH]c2cc3c(cc2cc1C(c1nnnn1CC1CCCO1)N1CCCCCC1)OCCO3 (stereo not given)	-2	14%	22µM*	-3%	13	-1%
COc1ccc(C2=NO[C@@H]3C(=O)N(c4ccc5c(c4)OCCO5)C(=O)[C@H]23)cc1OC	0	-5%	-16%	2%	-11	14%
O=C(NCCc1ccccc1)c1ccc(-c2cccnc2)c2ccoc12	0	/	/	/	/	7.1µM*
Cc1ccc(Cl)cc1N1CCN(C(=O)CCSCc2ccccc2F)CC1	/	2%[57.1 µM]	14%[57.1 µM]	2%	/	/
Cc1nc2sc(C(=O)Nc3ccc(F)cc3)c(N)c2c(-c2ccc(Br)cc2)c1C(=O)Nc1ccc(Cl)cc1	/	6%[2.29 µM]	28%	-11%	/	/
N=C(N)SCc1ncccc1O	0	-5%	32µM*	0%	-24	1%
Cc1ccccc1C(=O)Oc1cc(N)n(S(C)(=O)=O)n1	0	1%[57.1 µM]	4%[57.1 µM]	8%	0	9%
CCOC(=O)c1scc(-c2ccccc2)c1S(=O)(=O)N1CCN(c2ccccc2OC)CC1	/	4%[57.1 µM]	22%[57.1 µM]	-14%	/	/
C[C@H]1C(=O)N(S(=O)(=O)c2ccccc2[N+](=O)[O-])[C@H]1c1ccc(-c2ccccc2)cc1	/	-2%	?	/	7	/
Fc1ccc([C@@H]2Nc3ccccc3[C@@H]3C=CC[C@@H]32)cc1	/	2%	28µM*	0%	/	/
Cc1cc(C)cc(NC(=O)c2cc(C)nc3c2c(C)nn3-c2ccccc2)c1	/	41%	79µM*	-2%	/	-11%
CCOC(=O)c1c(-c2ccccc2)oc2ccc(NS(=O)(=O)c3cc(C)c(C)cc3C)cc12	/	18%	20%	33%	/	/
N#CC1=C(N)SC(N)=C(C#N)C1c1ccnc2ccccc12	4	2%	32µM*	-6%	16	4%
O=C(COc1ccc(Cl)cc1Cl)NCc1ccco1	0	10%[57.1 µM]	-10%[57.1 µM]	7%	0	10µM*
COc1ccc(/C=N/Nc2ccc([N+](=O)[O-])cc2)cc1O	0	-18%	-6%	-4%	-1	8.9µM*

Screening data deposited in PubChem BioAssay by National Center for Advancing Translational Sciences (NCATS).
